The results in this text go back to PubChem BioAssay (EPA / NIEHS).

Calls of active or inactive are those of the source. Rule for the calls: active = hit-call score of the fitted dose curve at least 0.9, where 1 is the maximum; inactive = score below 0.9.

Settings in all cases: mRNA level, 48 h; actives raise or lower the signal
Read-out in assay [1]: MicroRNA 122 (MIR122), gene 406906
The assay can be described thus: LTEA_HepaRG_MIR122: Life Technologies and Expression Analysis (LTEA) Assay for MicroRNA 122 (MIR122) using HepaRG (AID 2283516). Note: the transcript read is the microRNA miR-122. The essentials:
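HepaRG, 48 h exposure, 8-pt half-log from 100 uM, 0.5% DMSO; TaqMan qRT-PCR; bidirectional fit vs DMSO.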

Read-out in assay [2]: matrix metalloproteinase-10 (MMP10), MMP10 (gene 4319)
Nature of the assay: LTEA_HepaRG_MMP10: Life Technologies and Expression Analysis (LTEA) Assay for matrix metalloproteinase-10 (MMP10) using HepaRG (AID 2283517). A digest of the protocol:
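Differentiated HepaRG cells in serum-free induction medium exposed 48 h in duplicate to 8-point half-log series up to 100 uM in 0.5% DMSO. mRNA quantified by qRT-PCR, normalised to ACTB, GAPDH, POLR2A; bidirectional fit versus DMSO.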

Read-out in the next assay: MYC, MYC (gene 4609)
Nature of the assay: LTEA_HepaRG_MYC: Life Technologies and Expression Analysis (LTEA) Assay for MYC using HepaRG (AID 2283518). A digest of the protocol: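 Expression changes were scored by TaqMan qRT-PCR with ACTB, GAPDH and POLR2A normalization. Cultures in serum-free induction medium received duplicate 8-point concentration series, highest 100 uM, for 48 h; DMSO (0.5%) served as baseline.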

Read-out in assay [3]: matrix metalloproteinase-3 (MMP3), MMP3 (gene 4314)
Nature of the assay: LTEA_HepaRG_MMP3: Life Technologies and Expression Analysis (LTEA) Assay for matrix metalloproteinase-3 (MMP3) using HepaRG (AID 2283519). The essentials: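 HepaRG cells (~100,000/well) in serum-free induction medium were dosed in duplicate for 48 h with an 8-point half-log series from 100 uM, 0.5% DMSO. MMP3 mRNA was quantified by Fluidigm TaqMan qRT-PCR, normalized to three housekeeping genes.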

Read-out in assay [4]: Paternally Expressed 10 (PEG10), PEG10 (gene 23089)
Nature of the assay: LTEA_HepaRG_PEG10: Life Technologies and Expression Analysis (LTEA) Assay for Paternally Expressed 10 (PEG10) using HepaRG (AID 2283520).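 For AC50: PEG10 transcript by qRT-PCR normalised to ACTB GAPDH and POLR2A.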 The essentials:
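Chemicals tested on HepaRG cells for 48 h, highest concentration 100 uM. PEG10 expression assessed by qRT-PCR relative to DMSO control.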

Read-out in assay [5]: Protein phosphatase 2A (PPP2R4), PTPA (gene 5524)
Nature of the assay: LTEA_HepaRG_PPP2R4: Life Technologies and Expression Analysis (LTEA) Assay for Protein phosphatase 2A (PPP2R4) using HepaRG (AID 2283522). A digest of the protocol: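 Gene-expression endpoint in HepaRG hepatic cells: 48 h treatment across eight half-log concentrations up to 100 uM in 0.5% DMSO. PPP2R4 mRNA by qRT-PCR, normalized to three endogenous control genes.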

Read-out in assay [6]: solute carrier (SLC22A1), SLC22A1 (gene 6580)
Nature of the assay: LTEA_HepaRG_SLC22A1: Life Technologies and Expression Analysis (LTEA) Assay for solute carrier (SLC22A1) using HepaRG (AID 2283524). A digest of the protocol:
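Differentiated human HepaRG cells in serum-free induction medium, exposed 48 h in duplicate to 8-point half-log series from 100 µM top in 0.5% DMSO. SLC22A1 mRNA by TaqMan qRT-PCR normalized to ACTB, GAPDH, POLR2A; bidirectional fit versus DMSO.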

Read-out in assay [7]: Pyruvate Dehydrogenase Kinase 4 (PDK4), PDK4 (gene 5166)
The assay can be described thus: LTEA_HepaRG_PDK4: Life Technologies and Expression Analysis (LTEA) Assay for Pyruvate Dehydrogenase Kinase 4 (PDK4) using HepaRG (AID 2283525). The essentials: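 HepaRG cells plated 48 h, then switched to serum-free induction medium and exposed in duplicate for 48 h to 8 half-log concentrations from 100 uM in 0.5% DMSO. PDK4 mRNA measured by qRT-PCR, normalized to ACTB, GAPDH and POLR2A; bidirectional fit versus DMSO.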

Read-out in assay [8]: Nuclear factor NF-kappa-B p105 subunit (Homo sapiens) (UniProt P19838)
The assay can be described thus: LTEA_HepaRG_NFKB1: Life Technologies and Expression Analysis (LTEA) Assay for Nuclear Factor Kappa B Subunit 1 (NFKB1) using HepaRG (AID 2283521).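 Note: TaqMan qRT-PCR transcript normalised to ACTB GAPDH and POLR2A housekeeping genes.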 A digest of the protocol:
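NFKB1 transcript was measured by TaqMan qRT-PCR on Fluidigm arrays, normalised to three housekeeping genes and fitted in both directions against 0.5% DMSO. HepaRG cells were dosed in duplicate for 48 h in serum-free induction medium, eight half-log steps from 100 uM.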

Read-out in assay [9]: Phosphatase and tensin (PTEN), PTEN (gene 5728)
Nature of the assay: LTEA_HepaRG_PTEN: Life Technologies and Expression Analysis (LTEA) Assay for Phosphatase and tensin (PTEN) using HepaRG (AID 2283523). A digest of the protocol: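 HepaRG cells, 48 h after plating, exposed in duplicate for 48 h in serum-free induction medium to 8 half-log concentrations up to 100 uM (0.5% DMSO). PTEN mRNA by qRT-PCR, normalized to ACTB, GAPDH, POLR2A; bidirectional fit versus DMSO.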

Nuclear factor NF-kappa-B p105 subunit (Homo sapiens), sequence (P19838 whole entry, looked up): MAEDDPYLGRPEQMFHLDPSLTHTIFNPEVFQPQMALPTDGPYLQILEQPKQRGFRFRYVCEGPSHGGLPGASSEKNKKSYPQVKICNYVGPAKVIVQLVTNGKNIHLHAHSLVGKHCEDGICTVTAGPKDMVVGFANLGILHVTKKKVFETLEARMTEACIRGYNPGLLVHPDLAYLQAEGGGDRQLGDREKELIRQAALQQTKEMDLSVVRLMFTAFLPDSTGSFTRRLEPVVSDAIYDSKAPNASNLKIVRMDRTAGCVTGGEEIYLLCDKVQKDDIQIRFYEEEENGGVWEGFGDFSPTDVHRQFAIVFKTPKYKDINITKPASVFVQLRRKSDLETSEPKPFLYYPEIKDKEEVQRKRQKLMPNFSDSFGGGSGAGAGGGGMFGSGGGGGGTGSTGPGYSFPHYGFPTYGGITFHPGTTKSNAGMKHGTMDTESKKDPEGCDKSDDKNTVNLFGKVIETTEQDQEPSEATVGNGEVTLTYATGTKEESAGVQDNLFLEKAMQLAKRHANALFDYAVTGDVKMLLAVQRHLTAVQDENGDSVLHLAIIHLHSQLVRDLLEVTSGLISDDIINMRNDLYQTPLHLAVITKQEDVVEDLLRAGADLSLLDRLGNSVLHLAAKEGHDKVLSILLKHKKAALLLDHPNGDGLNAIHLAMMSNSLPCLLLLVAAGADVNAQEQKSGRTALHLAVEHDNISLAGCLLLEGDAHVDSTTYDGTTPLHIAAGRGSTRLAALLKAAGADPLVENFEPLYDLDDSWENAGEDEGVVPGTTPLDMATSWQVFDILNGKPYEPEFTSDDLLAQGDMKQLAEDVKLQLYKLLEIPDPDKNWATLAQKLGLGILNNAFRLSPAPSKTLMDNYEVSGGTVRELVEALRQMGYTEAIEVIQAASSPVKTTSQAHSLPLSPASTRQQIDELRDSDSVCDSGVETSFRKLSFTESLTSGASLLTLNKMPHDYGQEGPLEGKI

The term AC50 denotes the concentration at which the activity in the assay is half-maximal. In the case of `CCOP(=S)(OCC)Oc1ccc2c(C)c(Cl)c(=O)oc2c1`, the AC50 in assay [1] was 50 µM (active); in the assay with MYC, MYC (gene 4609), 50 µM (active); in [4] it was 13.2 µM (active); in assay [6] it was 70 µM (active); in assay [7] it was 0.837 µM (active). Also, the outcome in assay [2], in [3] and in assay [5] was inactive.

As to `CC(C)N(C(=O)SCC(Cl)=C(Cl)Cl)C(C)C`, the outcome is “inactive” in assay [1]; “inactive” in assay [2]; “inactive” with MYC, MYC (gene 4609); “inactive” in [3]; “inactive” in [4]; “inactive” in assay [5]. The result in [6] and in assay [7] was inactive.

For `CC(COc1ccc(Oc2ccccc2)cc1)Oc1ccccn1` (centres undefined), the outcome is “inactive” in [1]; “inactive” in assay [2]; “inactive” with MYC, MYC (gene 4609); “inactive” in assay [3]; “inactive” in assay [4]; “inactive” in [8]. Also, the compound was classed as inactive in assay [5]. Besides, the AC50 in [6] is 12.1 µM (active); in assay [7], 25.4 µM (active).

For the compound `CNC(=O)ON=C(C)SC`, the outcome in assay [1] was “inactive”; in [2], “inactive”; with MYC, MYC (gene 4609) it was “inactive”; in [3] it was “inactive”; in [4] it was “inactive”; in assay [8], “inactive”. The result in [5], in [6] and in [7] was inactive.

For the compound `CSc1nnc(C(C)(C)C)c(=O)n1N`, the outcome in [1] is “inactive”; in assay [2], “inactive”; with MYC, MYC (gene 4609) it was “inactive”; in assay [3] it was “inactive”; in assay [4], “inactive”; in assay [8], “inactive”. The result in assay [5], in assay [6] and in [7] was inactive.

Consider `CSc1nc(NC(C)C)nc(NC(C)C)n1`, for which the AC50 in assay [1] is 50 µM (active); in assay [4], 22.5 µM (active); in assay [6], 34.4 µM (active). Further, the outcome was “inactive” in assay [2]; “inactive” in the assay with MYC, MYC (gene 4609); “inactive” in assay [3]; “inactive” in [5]; “inactive” in assay [9]; “inactive” in assay [7].

Regarding `CCOP(=O)(SC(C)CC)N1CCSC1=O` (centres undefined), the outcome in assay [1] was “inactive”; in the assay with MYC, MYC (gene 4609), “inactive”; in [3], “inactive”; in [5] it was “inactive”; in assay [6], “inactive”. Further, the AC50 in assay [4] was 26.2 µM (active); in assay [7], 21.7 µM (active).

`Cc1ccn2nc(S(=O)(=O)Nc3c(F)cccc3F)nc2n1`: the outcome in assay [1] was “inactive”; in assay [2], “inactive”; with MYC, MYC (gene 4609) it was “inactive”; in [3], “inactive”; in assay [4], “inactive”; in [5], “inactive”. In addition, the outcome in assay [6] and in [7] was inactive.

As for `C#CC(C)(C)NC(=O)c1cc(Cl)cc(Cl)c1`, the outcome in [1] is “inactive”; with MYC, MYC (gene 4609), “inactive”; in assay [3], “inactive”; in assay [8], “inactive”; in assay [5], “inactive”; in [6], “inactive”. The call in assay [7] was inactive. In addition, the AC50 in assay [4] is 50 µM (active).

On to `CCNc1nc(Cl)nc(NC(C)(C)C#N)n1`, for which the outcome in [1] is “inactive”; in [2], “inactive”; with MYC, MYC (gene 4609) it was “inactive”; in assay [3] it was “inactive”; in [5], “inactive”; in assay [9], “inactive”. For the same compound, the compound was classed as inactive in assay [6] and in [7]. In assay [4], the AC50 is 26.5 µM (active).

On to `CNC(=O)Oc1cccc2c1OC(C)(C)O2`, for which the outcome in assay [1] was “inactive”; in assay [2], “inactive”; with MYC, MYC (gene 4609), “inactive”; in assay [3], “inactive”; in assay [4], “inactive”; in [5] it was “inactive”. Also, the compound was classed as inactive in [6] and in assay [7].

Take `Cc1cc(C2CC2)nc(Nc2ccccc2)n1`: the outcome in [1] was “inactive”; in assay [2] it was “inactive”; in the assay with MYC, MYC (gene 4609), “inactive”; in assay [3], “inactive”; in [4], “inactive”; in [5], “inactive”. Also, the compound was classed as inactive in assay [7]. Further, the AC50 in assay [6] is 67.7 µM (active).

As to `Cc1nn(-c2cc(NS(C)(=O)=O)c(Cl)cc2Cl)c(=O)n1C(F)F`, the outcome is “inactive” in [1]; “inactive” in [2]; “inactive” with MYC, MYC (gene 4609); “inactive” in assay [3]; “inactive” in assay [4]; “inactive” in assay [5]. Moreover, the compound was classed as inactive in assay [6] and in [7].

For `CCOP(=S)(OCC)Oc1cc(C)nc(C(C)C)n1`, the outcome in [1] is “inactive”; in [2], “inactive”; with MYC, MYC (gene 4609), “inactive”; in [3] it was “inactive”; in [8], “inactive”; in assay [5], “inactive”. The compound was classed as inactive in assay [6] and in [7]. The AC50 in assay [4] is 50 µM (active).

For `CCc1cccc(C)c1N(C(=O)CCl)C(C)COC` (centres undefined), the compound was called inactive in assay [1], in assay [2], in assay [3], in assay [4], in assay [8] and in assay [5]. Further, the outcome in assay [9], in assay [6] and in assay [7] was inactive.

On to `COc1cccc(C(=O)NN(C(=O)c2cc(C)cc(C)c2)C(C)(C)C)c1C`, for which the outcome was “inactive” in assay [1]; “inactive” in assay [2]; “inactive” with MYC, MYC (gene 4609); “inactive” in [3]; “inactive” in assay [4]; “inactive” in [8]. Moreover, the result in [5] was inactive. The AC50 in [7] is 69.7 µM (active).

Take `COP(=O)(OC)OC(Br)C(Cl)(Cl)Br` (centres undefined): the outcome in [2] is “inactive”; with MYC, MYC (gene 4609), “inactive”; in assay [3], “inactive”; in [4], “inactive”; in [5], “inactive”; in assay [9], “inactive”. For the same compound, the call in assay [6] and in assay [7] was inactive.

`COc1cc(OC)nc(Sc2cccc(Cl)c2C(=O)O)n1`: the outcome is “inactive” in [1]; “inactive” in assay [2]; “inactive” with MYC, MYC (gene 4609); “inactive” in assay [3]; “inactive” in assay [4]; “inactive” in assay [8]. The compound was called inactive in assay [5], in [6] and in assay [7].

With `C[Si](Cn1cncn1)(c1ccc(F)cc1)c1ccc(F)cc1`, the AC50 in assay [1] is 61.4 µM (active); in the assay with MYC, MYC (gene 4609), 68.1 µM (active); in assay [3], 11.6 µM (active); in assay [6] it was 63.1 µM (active). Further, the call in [4], in assay [5], in assay [9] and in assay [7] was inactive.
